Results taken from PubChem BioAssay (NCATS).
Results filed as inconclusive are left out. Unmarked numbers belong to inactive results. Active and inactive are the calls of the source. The call rests on the fitted dose curve; in most records, active means well fitted cell-killing curve with a large enough effect; inconclusive means small, poorly fitted or top-dose-only effect, or effect the other way; inactive means no such curve, though single readings can be large or run the other way.

Test: Quantitative High-Throughput drug screen in 47 multiple myeloma cell lines against the NCATS MIPE library collection: INA6_PLB cell viability assay (AID 1918965; further: nearly all actives have a fitted effect of over 55% in size)
Conditions: INA6 myeloma viability, CellTiter-Glo ATP luminescence, 48 h; series mostly up to 45.8 µM; viability (% of control): at the top concentration
Source text: PI: Beverly A. Mock Ph.D.
Laboratory of Cancer Biology and Genetics,
Center for Cancer Research, National Cancer Institute,
National Institute of Health, Bethesda, Maryland
Drug resistance and disease progression are common in multiple myeloma (MM) patients, underscoring the need for new therapeutic combinations. […] We hypothesized that effective combinations would reduce MYC expression and enhance p16 activity. […] These preclinical data identify potentially useful drug combinations for evaluation in drug-resistant MM and reveal potential mechanisms of combined drug sensitivity.
Described herein is the primary MIPE qHTS used to cherrypick compounds. Validated compounds were then further tested for potential synergistic activiy.
[1] Peat TJ, Gaikwad SM, Dubois W, Gyabaah-Kessie N, Zhang S, Gorjifard S, Phyo Z, Andres M, Hughitt VK, Simpson RM, Miller MA, Girvin AT, Taylor A, Williams D, D'Antonio N, Zhang Y, Rajagopalan A, Flietner E, Wilson K, Zhang X, Shinn P, Klumpp-Thomas C, McKnight C, Itkin Z, Chen L, Kazandijian D, Zhang J, Michalowski AM, Simmons JK, Keats J, Thomas CJ, Mock BA. Drug combinations identified by high-throughput screening promote cell cycle transition and upregulate Smad pathways in myeloma. Cancer Lett. 2023 Aug 1;568:216284. doi: 10.1016/j.canlet.2023.216284. Epub 2023 Jun 24. PMID: 37356470; PMCID: PMC10408729.
SEQUENCE No. (e.g., 1, 2, 3, etc.); […] (e.g., Cells, Incubation, Reagent, etc.); VALUE and DESCRIPTION.
1; Cells; 5 uL; white, solid bottom 1536-well Greiner assay plate.
2; Compounds; 23 nL; Kalypsis pin tool (Wako USA) equipped with a 1536-well pin head to transfer to the assay plates.
3; Incubation; 48 hours; 37C incubation.
4; Reagent;5uL; CellTiter Glo (Promega).
5; Detector; 425V; Luminescence; Viewlux PerkinElmer.
NOTES (numbers refer to Sequence numbers above)
1. The cell-based screening methods employed in this study were like those previously published. Briefly, the corresponding myeloma cell lines were screened in 1,536-well plates with 500 cells, 5-uL per well for inhibition of cell viability (assessed by measuring ATP levels with CellTiterGlo).
2. NCATS MIPE 4.0 library of approved and investigational drugs were added using the Kalypsis pin tool. Wells treated with DMSO only for 100% viability and media only wells for 0% viability were used as controls.
3. The assay plates were covered and incubated for 48 hours in a 37C, 5% CO2 incubator with controlled humidity.
4. After 48 hours, CellTilter-GloTM luminescent substrate mix (Promega) reagent was added to the assay plate and plates we incubated for 5 min at room temperature.
5. Signal was measured as median relative luminescence units on a ViewLux (PerkinElmer) multiplate reader.
[1] Heske CM, Davis MI, Baumgart JT, Wilson K, Gormally MV, Chen L, Zhang X, Ceribelli M, Duveau DY, Guha R, Ferrer M, Arnaldez FI, Ji J, Tran HL, Zhang Y, Mendoza A, Helman LJ, Thomas CJ. Matrix Screen Identifies Synergistic Combination of PARP Inhibitors and Nicotinamide Phosphoribosyltransferase (NAMPT) Inhibitors in Ewing Sarcoma. Clin Cancer Res. 2017 Dec 1;23(23):7301-7311. doi: 10.1158/1078-0432.CCR-17-1121. Epub 2017 Sep 12. PMID: 28899971; PMCID: PMC6636827.
Potency means the concentration at half of the fitted maximal effect.

| Structure (SMILES) | Potency | viability (% of control) [%] |
| --- | --- | --- |
| COc1ccc2c(c1OC)CN1CCc3cc4c(cc3C1C2)OCO4 (stereo not drawn) | 18700 nM (active) | – |
| O=c1[nH]c2ccccc2n1CCCN1CCC(n2c(=O)[nH]c3cc(Cl)ccc32)CC1 | 18700 nM (active) | – |
| Cc1cccc(C)c1NC(=O)CN1CCCC1=O | – | 145 |
| C=C(C)[C@H]1Cc2c(ccc3c2O[C@@H]2COc4cc(OC)c(OC)cc4[C@@H]2C3=O)O1 | 118 nM (active) | – |
| CNCC(O)c1ccc(O)cc1 (stereo not drawn) | – | 85.9 |
| CNC(=O)N1N=C(c2ccc(N)cc2)c2cc3c(cc2CC1C)OCO3 (stereo not drawn) | 1180 nM (active) | – |
| CCCC(C)(COC(N)=O)COC(=O)NC(C)C (stereo not drawn) | – | 131 |
| CN1CCN(C(=O)O[C@H]2c3nccnc3C(=O)N2c2ccc(Cl)cn2)CC1 | – | 168 |
| CN(C)CCN(C)CCc1ccc(Cl)c(Cl)c1 | – | 146 |
| Cn1c(CCCC(=O)O)nc2cc(N(CCCl)CCCl)ccc21 | 18700 nM (active) | – |
| Fc1ccc(C(OCCN2CCN(CCCc3ccccc3)CC2)c2ccc(F)cc2)cc1 | 13200 nM (active) | – |
| Cc1sc2c(c1C)C(c1ccc(Cl)cc1)=N[C@@H](CC(=O)OC(C)(C)C)c1nnc(C)n1-2 | 29.6 nM (active) | – |
| C[C@@H]1[C@@H](C(=O)C[C@H]2O[C@@H]3O[C@]4(C)CC[C@@H]5[C@H](C)CC[C@@H]([C@H]2C)[C@@]35OO4)O[C@@H]2O[C@]3(C)CC[C@H]4[C@H](C)CC[C@@H]1[C@@]24OO3 | 264 nM (active) | – |
| COC[C@H]1OC(=O)c2coc3c2[C@@]1(C)C1=C(C3=O)C2CCC(=O)[C@@]2(C)C[C@H]1OC(C)=O (stereo partly drawn) | 2350 nM (active) | – |
| CC(O)(CS(=O)(=O)c1ccc(F)cc1)C(=O)Nc1ccc(C#N)c(C(F)(F)F)c1 (stereo not drawn) | 590 nM (active) | – |
| NCC1(CC(=O)O)CCCCC1 | – | 132 |
| Cn1cc(C2=C(c3cn(C4CCN(Cc5ccccn5)CC4)c4ccccc34)C(=O)NC2=O)c2ccccc21 | 4690 nM (active) | – |
| CNC(=O)c1ccc(N2C(=S)N(c3ccc(C#N)c(C(F)(F)F)c3)C(=O)C23CCC3)cc1F | 16600 nM (active) | – |
| CC1=C2C[C@@H]3[C@@H](CC=C4C[C@@H](O)CC[C@@]43C)[C@@H]2CC[C@]12O[C@H]1C[C@H](C)CN[C@H]1[C@H]2C | – | 153 |
| N[C@@H](Cc1ccc(N(CCCl)CCCl)cc1)C(=O)O | 1320 nM (active) | – |
| O=C1CC[C@@]2(O)[C@H]3Cc4ccc(O)c5c4[C@@]2(CCN3CC2CC2)[C@H]1O5 | 8330 nM (active) | – |
| C[C@@H]1O[C@@H](O[C@H]2C[C@@H](O)[C@]3(CO)[C@H]4[C@H](O)C[C@]5(C)[C@@H](C6=CC(=O)OC6)CC[C@]5(O)[C@@H]4CC[C@]3(O)C2)[C@H](O)[C@H](O)[C@H]1O | 23.5 nM (active) | – |
| C[C@@H]1[C@@H](CC(C[C@H]2O[C@@H]3O[C@]4(C)CC[C@@H]5[C@H](C)CC[C@@H]([C@H]2C)[C@@]35OO4)C[S+](=O)([O-])c2ccc(COC(=O)N(C)C)cc2)O[C@@H]2O[C@]3(C)CC[C@H]4[C@H](C)CC[C@@H]1[C@@]24OO3 (stereo partly drawn) | 235 nM (active) | – |
